The source of these data is PubChem BioAssay AID1347419 (Sanford-Burnham Center for Chemical Genomics, 2020).

Each structure is given as a SMILES string. Screen size: about 99,000 compounds; about 820 (0.83%) were called active. The list comes from a sample in which actives are over-represented; it also holds similar structures and randomly drawn compounds. Unmarked numbers belong to inactive results.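 How the source made its calls: active means Z-score of -3 or lower, scaled per plate to the spread of control and sample wells; inactive means z-score above -3.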

For this assay, the target named is Protein-tyrosine kinase 2-beta (Homo sapiens) (UniProt Q14289). Nature of the assay: Pyk2 FERM oligomerization blockers – Q293 cells, FERM NanoBiT luminescence, HTS, primary screen (AID 1347419).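 Further: the deposit names both 25 µM and 10 µM; negative z-score means lost luminescence so less FERM oligomerization.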 Conditions: active compounds read low. More on the design: dose or concentration left out as unconfirmed.
Chain of Protein-tyrosine kinase 2-beta (Homo sapiens) (Q14289 whole entry, looked up): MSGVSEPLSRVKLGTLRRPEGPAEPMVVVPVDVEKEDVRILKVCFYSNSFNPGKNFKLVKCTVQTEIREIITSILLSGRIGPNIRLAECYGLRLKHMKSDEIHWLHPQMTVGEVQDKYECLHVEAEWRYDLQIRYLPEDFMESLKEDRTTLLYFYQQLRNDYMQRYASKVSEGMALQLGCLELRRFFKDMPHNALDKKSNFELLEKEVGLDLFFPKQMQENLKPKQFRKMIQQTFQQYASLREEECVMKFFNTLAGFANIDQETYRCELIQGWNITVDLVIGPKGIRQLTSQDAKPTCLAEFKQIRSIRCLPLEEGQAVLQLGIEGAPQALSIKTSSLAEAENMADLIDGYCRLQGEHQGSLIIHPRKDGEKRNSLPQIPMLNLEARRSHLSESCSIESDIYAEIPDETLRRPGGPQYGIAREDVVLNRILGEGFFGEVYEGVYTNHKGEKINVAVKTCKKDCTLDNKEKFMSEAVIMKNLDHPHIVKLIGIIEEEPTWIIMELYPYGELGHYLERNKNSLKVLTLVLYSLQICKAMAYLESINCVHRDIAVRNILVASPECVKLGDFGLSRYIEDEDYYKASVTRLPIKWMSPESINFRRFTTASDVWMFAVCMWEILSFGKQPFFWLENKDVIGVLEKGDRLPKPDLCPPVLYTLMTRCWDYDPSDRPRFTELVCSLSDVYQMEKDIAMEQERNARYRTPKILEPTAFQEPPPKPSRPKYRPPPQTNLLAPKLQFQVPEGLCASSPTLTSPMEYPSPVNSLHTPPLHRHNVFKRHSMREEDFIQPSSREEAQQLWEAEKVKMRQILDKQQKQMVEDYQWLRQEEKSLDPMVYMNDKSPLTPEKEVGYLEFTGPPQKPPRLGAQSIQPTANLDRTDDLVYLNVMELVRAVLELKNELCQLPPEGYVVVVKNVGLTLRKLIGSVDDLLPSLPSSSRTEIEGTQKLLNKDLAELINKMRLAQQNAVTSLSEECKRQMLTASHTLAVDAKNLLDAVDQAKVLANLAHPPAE
Take `CCC(=NCCc1ccccc1)c1c(O)n(C2CCCCC2)c(=O)[nH]c1=O`: the z-score is -3.36 (active). Next, `CCC(=NCc1ccco1)c1c(O)n(Cc2ccccc2)c(=O)[nH]c1=O`: -0.23; `CN(C)c1ccc(/C=C2\CC3C4CC=C5CC(O)CCC5(C)C4CCC3(C)C2=O)cc1` (stereo not given): -0.08.

Turning to `O=C(COC(=O)c1ccccc1)Nc1ccc(Cl)cc1C(=O)c1ccccc1`, the z-score was 0.02.

In the case of `CC(=O)c1c(O)n(C2CCCCCC2)c(=O)[nH]c1=O`, the z-score was 0.12.
